Laboratory results taken from the supplement of paper PMC11018630.
Structures can show the parent of a compound that is named as a salt. ± gives the standard deviation of the averaged measurements. The full ranking holds about 1,100 compounds; the median of “day of extracellular matrix detachment from plate” is about 16, and the lowest 2% start at about 10. The entries come from a sample that favours the lowest values as a whole. Where a SMILES comes first, the peptide text is derived from it. Bridges are numbered along the chain shown (N, C = ends). [ ]: non-standard residue; d: D form. Orn = NCCC[C@H](N)C(=O)O; Mpa = O=C(O)CCS

Each compound was assayed on RDEB dermal fibroblasts EB71 (assay: day of extracellular matrix detachment from plate (days); higher = delayed detachment (less fibrotic matrix)). Conditions: compound concentration: 10 uM.

SMILES	day of extracellular matrix detachment from plate
O=c1sn(-c2cccc3ccccc23)c(=O)n1Cc1ccccc1 [Tideglusib]	18.7 ± 4
CC1(C)Cc2c(-c3ccccc3)c(-c3ccc(Cl)cc3)c(CC(=O)O)n2C1 [Licofelone]	16
NC(=O)c1ccc(I)c([N+](=O)[O-])c1 [Iniparib (BSI-201)]	12.3 ± 1.1
CC(=O)Nc1ccc(O)cc1 [Acetaminophen]	11
CC(=O)Nc1ccccc1 [Acetanilide]	10 ± 1.7
CCOc1ccc(NC(C)=O)cc1 [Phenacetin]	12
C=C1[C@H](CO)[C@@H](O)C[C@@H]1n1cnc2c(=O)[nH]c(N)nc21 [Entecavir Hydrate]	12.7 ± 2.9
CCOc1nc2cccc(C(=O)OCc3oc(=O)oc3C)c2n1Cc1ccc(-c2ccccc2-c2noc(=O)[nH]2)cc1 [Azilsartan Medoxomil]	19 ± 1.7
CCCCCC(=O)O[C@]1(C(C)=O)CC[C@H]2[C@@H]3CCC4=CC(=O)CC[C@]4(C)[C@H]3CC[C@@]21C [Hydroxyprogesterone caproate]	20
C[C@@H]1C[C@H]2[C@@H]3CCC4=CC(=O)C=C[C@]4(C)[C@@]3(Cl)[C@@H](O)C[C@]2(C)[C@@]1(OC(=O)c1ccco1)C(=O)CCl [Mometasone furoate]	29.5 ± 7.1
C[C@H](Cc1cc2c(c(C(N)=O)c1)N(CCCO)CC2)NCCOc1ccccc1OCC(F)(F)F [Silodosin]	11
CCCC(=O)OCOC(=O)C1=C(C)NC(C)=C(C(=O)OC)C1c1cccc(Cl)c1Cl (stereo not drawn) [Clevidipine Butyrate]	19.3 ± 6.3
CC(=O)OCC(=O)[C@H]1CC[C@H]2[C@@H]3CCC4=CC(=O)CC[C@]4(C)[C@H]3CC[C@]12C [Deoxycorticosterone acetate]	13
C=C1/C(=C\C=C2/CCC[C@]3(C)[C@@H]([C@H](C)CCCC(C)C)CC[C@@H]23)C[C@@H](O)C[C@@H]1O [Alfacalcidol]	36
CCCCCCCC(=O)N[C@H](CN1CCCC1)[C@H](O)c1ccc2c(c1)OCCO2 [Eliglustat Tartrate]	18.3 ± 7.6
COc1ccc(-c2ccc3cc(C(=O)O)ccc3c2)cc1C12CC3CC(CC(C3)C1)C2 [Adapalene]	16
Cc1c(F)cc(C(=O)NC2CC2)cc1-c1ccc(C(=O)NCC(C)(C)C)cn1	16 ± 1.4
CCCCCCCCCCCCCCCC(=O)O[C@@H]1[C@@H](O)[C@@H](O)[C@@H]([C@H](NC(=O)[C@@H]2C[C@@H](CCC)CN2C)[C@H](C)Cl)O[C@@H]1SC [Clindamycin palmitate HCl]	18
Cc1cn([C@H]2O[C@@H](CO)[C@H](O)[C@H]2F)c(=O)[nH]c1=O [Clevudine]	15.3 ± 2.3
O=C(O)CCCN1CCC(O[C@@H](c2ccc(Cl)cc2)c2ccccn2)CC1 [Bepotastine Besilate]	18.7 ± 4
CCOc1ccc(C[C@H]2NC(=O)CCSSC[C@@H](C(=O)N3CCC[C@H]3C(=O)N[C@@H](CCCN)C(=O)NCC(N)=O)NC(=O)[C@H](CC(N)=O)NC(=O)[C@H]([C@@H](C)O)NC(=O)[C@H]([C@@H](C)CC)NC2=O)cc1 [Atosiban Acetate] ([Mpa][dY](Et)ITNCP[Orn]G-NH2; disulfide 1-6)	19 ± 3

SMILES	day of extracellular matrix detachment from plate
C=C1c2cccc(O)c2C(=O)C2=C(O)[C@]3(O)C(=O)C(C(N)=O)=C(O)[C@@H](N(C)C)[C@@H]3[C@@H](O)[C@H]12 [Methacycline HCl]	17 ± 1.7
C[C@]12C=CC(=O)C=C1CC[C@@H]1[C@@H]2C(=O)C[C@@]2(C)[C@H]1CC[C@]2(O)C(=O)CO [Prednisone]	10.3 ± 1.1
C[C@H]1C[C@@H]2[C@H](C(=O)C[C@@]3(C)[C@H]2CC[C@]3(O)C(=O)CO)[C@@]2(C)C=CC(=O)C=C12 [Methylprednisone]	18.3 ± 4
C[C@H]1C[C@H]2[C@@H]3CCC4=CC(=O)C=C[C@]4(C)[C@H]3C(=O)C[C@]2(C)[C@@]1(O)C(=O)CO [Meprednisone]	18.3 ± 8.1
CCOC(=O)C1=C[C@@H](OC(CC)CC)[C@H](NC(C)=O)[C@@H](N)C1 [Oseltamivir Phosphate]	20 ± 1.7
OC1(c2ccc(Cl)c(C(F)(F)F)c2)CCN(CCCC(c2ccc(F)cc2)c2ccc(F)cc2)CC1 [Penfluridol]	25.5 ± 5
Cc1nc(C)c(Cl)c(O)c1Cl [Clopidol]	18 ± 1.7
NC(=O)N1CCC(CC(=O)N2CCC([C@H]3c4ncc(Br)cc4CCc4cc(Cl)cc(Br)c43)CC2)CC1 [Lonafarnib]	25
CCOC(=O)C1=C(C)NC(C)=C(C(=O)OCC)C1c1ccccc1/C=C/C(=O)OC(C)(C)C [Lacidipine]	19.3 ± 6.3
CCC(=O)NCC[C@@H]1CCc2ccc3c(c21)CCO3 [Ramelteon]	9.67 ± 1.1
Cc1ccc(C(=O)c2ccc(CC(=O)O)n2C)cc1 [Tolmetin Sodium]	19.3 ± 1.1
Clc1cccc(Cl)c1NC1=NCCN1 [Clonidine HCl]	11 ± 1.7
COc1nc(C)nc(Cl)c1NC1=NCCN1 [Moxonidine]	10 ± 1.7
O=S(=O)(O)CCCS(=O)(=O)O [Eprodisate (disodium)]	18
FC(F)(F)c1ccc(/C=C/c2nc(COc3ccc(CCCCn4ccnn4)cc3)co2)cc1 [Mubritinib (TAK 165)]	15.7 ± 6.3
Cc1nc(C(=O)NCC(=O)O)c(O)c2ccc(Oc3ccccc3)cc12	23.7 ± 2.3
Nc1nc(=O)c2nc(CNc3ccc(C(=O)N[C@@H](CCC(=O)O)C(=O)O)cc3)cnc2[nH]1 [Folic acid]	17
O=C1CCc2cc(OCCCCc3nnnn3C3CCCCC3)ccc2N1 [Cilostazol]	10.3 ± 1.1
O=C1CCc2ccc(OCCCCN3CCN(c4cccc(Cl)c4Cl)CC3)cc2N1 [Aripiprazole]	19.3 ± 6.3
Cn1nnc2c(C(N)=O)ncn2c1=O [Temozolomide]	9.67 ± 1.1
Nc1c(CC(=O)O)cccc1C(=O)c1ccc(Br)cc1 [Bromfenac Sodium]	13

SMILES	day of extracellular matrix detachment from plate
CC1(C)S[C@@H]2[C@H](NC(=O)[C@H](NC(=O)N3CCN(S(C)(=O)=O)C3=O)c3ccccc3)C(=O)N2[C@H]1C(=O)O [Mezlocillin Sodium]	13
Cc1cccc(-c2nn3c(c2-c2ccnc4ccc(C(N)=O)cc24)CCC3)n1	29.5 ± 9.2
CCN(CCCc1ccccc1)CCCc1ccccc1 [Alverine Citrate]	18
C=CCc1cc(OC)c(O)c(C(=O)NCCO)c1 [Alibendol]	15.7 ± 6.3
Nc1ccc(/N=N/c2ccccc2)c(N)n1 [Phenazopyridine HCl]	13
C[C@@H](NCCCc1cccc(C(F)(F)F)c1)c1cccc2ccccc12 [Cinacalcet HCl]	12.3 ± 1.1
NS(=O)(=O)c1ccc(C(=O)O)cc1 [Carzenide]	12.3 ± 2.3
CC[C@H](C)C(=O)O[C@H]1C[C@H](O)C=C2C=C[C@H](C)[C@H](CC[C@@H](O)C[C@@H](O)CC(=O)O)[C@H]21 [Pravastatin sodium]	20 ± 1.7
O=C(NC(Cc1cc(=O)[nH]c2ccccc12)C(=O)O)c1ccc(Cl)cc1 (stereo not drawn) [Rebamipide]	15.7 ± 6.3
CC1(C)[C@@H](OC(=O)CCC(=O)O)CC[C@]2(C)[C@H]3C(=O)C=C4[C@@H]5C[C@@](C)(C(=O)O)CC[C@]5(C)CC[C@@]4(C)[C@]3(C)CC[C@@H]12 [Carbenoxolone Sodium]	13
CC[C@H](C)C[C@H](C)CCCCCCCCC(=O)N[C@H]1C[C@@H](O)[C@@H](NCCN)NC(=O)[C@@H]2[C@@H](O)CCN2C(=O)[C@H]([C@H](O)CCN)NC(=O)[C@H]([C@H](O)[C@@H](O)c2ccc(O)cc2)NC(=O)[C@@H]2C[C@@H](O)CN2C(=O)[C@H]([C@@H](C)O)NC1=O [Caspofungin Acetate]	18
CC(CCc1ccc(O)cc1)NCC(O)c1ccc(O)cc1 (stereo not drawn) [Ractopamine HCl]	13
N#CC[C@H](C1CCCC1)n1cc(-c2ncnc3[nH]ccc23)cn1	16
Cc1cn(-c2cc(NC(=O)c3ccc(C)c(Nc4nccc(-c5cccnc5)n4)c3)cc(C(F)(F)F)c2)cn1 [Nilotinib (AMN-107)]	30.5 ± 6
O=c1oc2c(O)c(O)cc3c(=O)oc4c(O)c(O)cc1c4c23 [Ellagic acid]	10.3 ± 1.1
CCN1CCN(C(=O)N[C@@H](C(=O)N[C@@H]2C(=O)N3C(C(=O)O)=C(CSc4nnnn4C)CS[C@H]23)c2ccc(O)cc2)C(=O)C1=O [Cefoperazone]	10.3 ± 1.1
CCN1CCN(C(=O)N[C@@H](C(=O)N[C@@H]2C(=O)N3[C@@H]2SC(C)(C)[C@@H]3C(=O)O)c2ccccc2)C(=O)C1=O [Piperacillin Sodium]	13
CO/N=C(\C(=O)N[C@@H]1C(=O)N2C(C(=O)O)=C(CSc3nnnn3C)CS[C@H]12)c1csc(N)n1 [Cefmenoxime hydrochloride]	18 ± 1.4
CC(C)[C@H]1C(=O)N[C@@H](CCCNC(=N)N)C(=O)NCC(=O)N[C@@H](CC(=O)O)C(=O)N[C@H](Cc2ccccc2)C(=O)N1C [Cilengitide]	6
CCCCCCCCCC(=O)N[C@@H](Cc1c[nH]c2ccccc12)C(=O)N[C@H](CC(N)=O)C(=O)N[C@@H](CC(=O)O)C(=O)N[C@@H]1C(=O)NCC(=O)N[C@@H](CCCN)C(=O)N[C@@H](CC(=O)O)C(=O)N[C@H](C)C(=O)N[C@@H](CC(=O)O)C(=O)NCC(=O)N[C@H](CO)C(=O)N[C@@H]([C@H](C)CC(=O)O)C(=O)N[C@@H](CC(=O)c2ccccc2N)C(=O)O[C@@H]1C [Daptomycin]	22
NC(=O)[C@@H]1CSSCCC(=O)N[C@@H](CCCCN=C(N)N)C(=O)NCC(=O)N[C@@H](CC(=O)O)C(=O)N[C@@H](Cc2c[nH]c3ccccc23)C(=O)N2CCC[C@H]2C(=O)N1 [Eptifibatide Acetate]	22
